# gsp agonist – agonists of gsp mutant (McCune-Albright syndrome) | gsp mutant cells, cAMP HTRF, 30 min | 0.13% of 340,000 active | Potency, µM (series often up to 76.9 µM), for the others: at the top dose activation (cAMP increase), hits mostly activators | AID 624287; active = well fitted activation curve with a large enough effect; inconclusive = small, poorly fitted or top-dose-only effect, or another doubt; inactive = no such curve, though single readings can be large or run the other way; cell line not stated here;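 note: phosphodiesterase inhibitor Ro 20-1724 added with compounds to block cAMP breakdown; potency is the fitted concentration of half-maximal effect; nearly all actives have a fitted effect of over 60% in size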
#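 Cells stably selected in G418 were plated at 2000/well, grown 16-24 hr, then given compounds in DMSO with the PDE inhibitor […] (300 uM solution added) for 30 min at 37C; cAMP was read by HTRF.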
# gsp antag – antagonizes gsp, the McCune-Albright syndrome mutation; gsp-mutant cells, cAMP HTRF, 30 min; 0.4% of 340,000 active; Potency, µM (highest dose often 76.9 µM), without a hit: top-dose activity change, negative = inhibition, hits mostly inhibitors; calls by dose curve; cell line not stated here;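 note: intracellular cAMP measured with PDE inhibitor Ro 20-1724 present during compound exposure; potency is the fitted concentration of half-maximal effect; % is set by controls: 0 for no effect and ±100 for the full control effect; nearly all actives have a fitted effect of over 65% in size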
#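 G418-selected cells were plated in DMEM/10% FBS for 16-24 h at 37C, then treated with compounds plus the PDE inhibitor […] (300 uM solution added) for 30 min at 37C. Intracellular cAMP was measured by HTRF after 30 min lysis at room temperature.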
# RXFP1 antagonist – blocks the human relaxin receptor RXFP1; Q9HBX9; HEK293-RXFP1, relaxin-stimulated cAMP HTRF, 30 min; active compounds read low; activity change, negative = inhibition, % at 57.5 µM; 0.59% of 350,000 active; AID 1259400;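 active = activity change of -60% or lower, but not beyond a set lower limit; inconclusive = change between -60% and -40%, or beyond the set limit; inactive = change above -40%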; note: % is set by controls: 0 for no effect and ±100 for the full control effect
# Target sequence (Q9HBX9 whole entry, looked up): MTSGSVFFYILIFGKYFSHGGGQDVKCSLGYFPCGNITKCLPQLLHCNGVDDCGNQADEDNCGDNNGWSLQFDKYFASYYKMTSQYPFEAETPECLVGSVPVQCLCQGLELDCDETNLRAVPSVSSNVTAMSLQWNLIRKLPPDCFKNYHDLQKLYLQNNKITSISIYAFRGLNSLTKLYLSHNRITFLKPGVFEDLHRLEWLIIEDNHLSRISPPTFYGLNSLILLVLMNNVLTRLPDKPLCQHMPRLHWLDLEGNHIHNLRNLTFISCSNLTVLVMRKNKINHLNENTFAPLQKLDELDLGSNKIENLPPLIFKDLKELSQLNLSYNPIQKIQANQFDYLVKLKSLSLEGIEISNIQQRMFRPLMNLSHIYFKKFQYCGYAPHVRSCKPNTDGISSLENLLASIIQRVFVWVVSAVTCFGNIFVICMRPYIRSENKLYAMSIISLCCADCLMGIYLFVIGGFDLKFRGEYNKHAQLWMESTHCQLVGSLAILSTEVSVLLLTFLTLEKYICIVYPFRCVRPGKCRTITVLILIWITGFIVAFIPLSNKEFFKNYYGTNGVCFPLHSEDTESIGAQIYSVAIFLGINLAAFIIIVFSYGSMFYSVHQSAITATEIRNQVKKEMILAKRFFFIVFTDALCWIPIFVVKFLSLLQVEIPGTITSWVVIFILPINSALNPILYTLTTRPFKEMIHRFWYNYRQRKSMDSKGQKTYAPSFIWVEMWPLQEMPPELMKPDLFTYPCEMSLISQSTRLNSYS
# RXFP1 ag – RXFP1 (human) receptor agonism. Q9HBX9. HEK293T-RXFP1 cAMP TR-FRET, 30 min; response scale: percent of porcine relaxin response, buffer zero. Potency, µM (top dose mostly 57.5 µM), without a hit: top-dose activation, usual class: activators. 0.3% of 370,000 active; active = well fitted activation curve with a large enough effect; inconclusive = small, poorly fitted or top-dose-only effect; note: potency is the fitted concentration of half-maximal effect; % is set by controls: 0 for no effect and ±100 for the full control effect; nearly all actives have a fitted effect of over 60% in size
#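 Agonist response is measured as cAMP accumulation in an RXFP1-transfected HEK293T line under PDE4 inhibition. Values are scaled between buffer-only and 29 nM porcine relaxin, and EC50s come from standard Hill equation fits.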
# pAkt inh – inhibitors of Akt phosphorylation; Neuro2A IGF-stimulated pAkt S473 HTRF, 20 min; active compounds read low; activity change, % for hits at 50 µM; 0.32% of 360,000 active; in the data active = activity change below about -80%; inconclusive = mostly about -51% to -80%; note: % is set by controls: 0 for no effect and ±100 for the full control effect
#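 Neuro2A cells in DMEM with 0.5% FBS, overnight at 37 deg C, given compound at single 50 µM final, then IGF (6 nM final) for 20 min at 37 deg C. Lysed; phospho-Akt Ser473 by HTRF after 24 h, 665/615 ratio.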
# * hit, by the source's call; i = inactive; ? = inconclusive; . = no result given; [ ] = remark or other dose. An excerpt weighted towards active compounds, which were near 1.3% of everything screened.
SMILES,gsp agonist,gsp antag,RXFP1 antagonist,RXFP1 ag,pAkt inh
CCOC(=O)c1c(/N=C/N(C)C)sc(/C=N/Nc2ccccc2)c1-c1ccc(Cl)cc1,12.6µM*,6.7%,1.3,1.2%,i
O=C(O)Cn1cnnn1,.,.,3.2,.,.
O=C(NC(NC(=S)Nc1c(Cl)cccc1Cl)C(Cl)(Cl)Cl)c1cccc([N+](=O)[O-])c1 (stereo not given),-12.0%,35.5µM*,-37.5,-1.7%,i
COc1ccc(CNC(=O)c2cc(S(=O)(=O)N3CCOCC3)cn2C)cc1,-0.4%,7.1%,0.9,3.7%,i
COc1ccc(CNC(=O)Cn2c(=O)cc(-c3ccccc3)c3c(C)nn(C)c32)cc1,.,.,-10.2,-0.1%,.
CC1(C)CC(=O)C2=C(C1)N1C(=C(C#N)C2c2ccccc2Cl)N=C(N)c2ccccc21 (stereo not given),-52.5%,-25.8%,-17.1,0.1%,i
N#Cc1cnc2sc3ccccc3n2c1=N,21.3%,5.9%,-2.8,-0.3%,-118.1%*
CCCCNC(=O)c1sc(=S)n2c1[nH]c(=O)c1ccccc12,18.6%,25.1µM*,-17.8,-0.9%,i
O=C(Nc1cccc(Cl)c1)c1ccccc1,5.8%,2.7%,.,2.3%,i
CCC(c1ccccc1)c1nnc(NC(=O)c2ccco2)s1 (stereo not given),-10.1%,2.8%,-0.5,1.5%,i
Cn1c(NC(=O)c2ccc(Br)o2)cc(=O)n(C)c1=O,5.0%,-0.8%,-4.6,3.1%,-116.0%*
CCc1cccc(C)c1NC(=O)CSc1nnc(CCCOc2ccc(Cl)cc2Cl)n1C,-7.7%,10µM*,-12.5,0.5%,i
O=C(CSc1ccc2nnc(-c3cccnc3)n2n1)Nc1cccc(F)c1,?,22.8%,2.3,?,i
CCNC(=O)c1c(NC(=O)c2nc(S(=O)(=O)CC)ncc2Cl)sc2c1CCCC2,.,.,-30.9,?,.
O=C(NCCn1cc(SCc2ccccc2Cl)c2ccccc21)c1cccs1,.,.,.,-2.0%,.
COc1cccc(NC(=O)CN2CCN(c3ccccc3F)CC2)c1,?,4.0%,-7.3,1.3%,-109.9%*
CN1c2ccccc2C(O)=C(C(=S)Nc2ccc(F)c(Cl)c2)S1(=O)=O,9.1%[15.4 µM],39.8µM*,-17.7,0.6%,i
CN(C)CCCNC(=S)NCC(c1ccc(Cl)cc1Cl)c1c[nH]c2ccccc12 (stereo not given),11.8%[15.4 µM],9.2%,-60.6*,2.1%,i
COc1ccc(CC(=O)Nc2nc3c(s2)CCCC3)cc1,.,.,-15.3,-0.9%,.
CCOc1ccc(-n2c([S-])c(C(=O)Nc3ccc(S(=O)(=O)N4CCOCC4)cc3)[n+]3cc(C(N)=O)ccc23)cc1,3.7%[15.4 µM],10.9%,-2.2,31.6µM*,i
CCN1/C(=C/C(C)=C/c2sc3ccccc3[n+]2CC)Sc2ccccc21,-93.4%,35.5µM*,-118.9*,4.6%,i
COCC(C)NC(=O)CSc1nnc(-c2cccc(S(=O)(=O)N3CCCCC3)c2)o1 (stereo not given),10.0%[15.4 µM],11.2µM*,-3.0,1.4%,i
CCOC(=O)Cc1csc(NC(=O)COc2ccc(N(C)S(=O)(=O)c3cccs3)cc2)n1,-42.7%,35.5µM*,-14.4,2.7%,i
[O-][n+]1ccccc1SSc1cccc[n+]1[O-],.,.,-36.6,.,.
O=C(NCc1cccnc1)Nc1ccc2c(c1)OCO2,17.7%,5.6%,-3.6,-0.4%,i
SMILES,gsp agonist,gsp antag,RXFP1 antagonist,RXFP1 ag,pAkt inh
O=C1C=C(c2ccccc2)C(=O)N1Nc1ccccc1,-3.7%,16.5%,-108.5*,0.6%,i
Cc1cccc(CS(=O)(=O)c2ncc(Cl)c(C(=O)Nc3nnc(C(C)C)s3)n2)c1,-0.5%[15.4 µM],20µM*,?,-0.9%,i
O=S1(=O)C=C(Sc2nc3ccccc3s2)c2ccccc21,-27.9%,12.7%,?,-0.2%,-107.8%*
Cc1csc(=O)n1CCC(=O)OCC(=O)c1c(N)n(CC(C)C)c(=O)n(C)c1=O,15.6%,-12.2%,-9.5,3.2%,i
C=CCOc1ccc(CNn2cn[nH]c2=S)cc1OC,-11.5%,0.3%,1.4,1.9%,i
Cc1c2cnn(-c3ccccc3)c(=O)c2c(C)n1CCCC(=O)Nc1cccc(F)c1,.,.,.,-0.2%,.
CCOc1cc(-c2nc(-c3ccc(-c4ccc(OC)cc4)nc3OC)no2)cc(OCC)c1OCC,.,.,-3.9,2.1%,.
